About 79,000 compounds went through this panel and 15% of them were active in at least one assay; those are over-represented in the sample as a whole. Calls of active or inactive are those of the source. Rule as the data show it: active = growth inhibition above about 70%; inactive = the rest.
Key:
[1] = NCI Yeast Anticancer Drug Screen. Data for the rad50 strain (AID 155);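 also: 0% = growth of vehicle-only cultures of the same strain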; settings: S. cerevisiae rad50 strain growth inhibition, hits give high values
Procedure, shortened: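 Inhibition values express reduced yeast growth in compound-treated cultures relative to vehicle-treated controls.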

[2] = NCI Yeast Anticancer Drug Screen. Data for the mec2-1 strain (AID 157); settings: S. cerevisiae mec2-1 strain, hits give high values
Procedure, shortened: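 Yeast mec2-1 mutant treated with compound. Readout: growth inhibition vs vehicle controls.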

[3] = NCI Yeast Anticancer Drug Screen. Data for the sgs1 mgt1 strain (AID 161);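 also: 0% = growth of cultures given vehicle only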; settings: S. cerevisiae sgs1 mgt1 strain, hits give high values
Procedure, shortened: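 Genetically altered yeast, compound exposure, growth inhibition relative to vehicle.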

[4] = NCI Yeast Anticancer Drug Screen. Data for the cln2 rad14 strain (AID 165);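 also: 0% = growth equal to vehicle treated cultures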; settings: S. cerevisiae cln2 rad14 strain, hits give high values
Procedure, shortened: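 cln2 rad14 yeast strain; compound exposure; growth inhibition read vs vehicle controls.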

[5] = NCI Yeast Anticancer Drug Screen. Data for the bub3 strain (AID 167); settings: S. cerevisiae bub3 mutant strain, hits give high values
Procedure, shortened: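 Steps: expose the mutant yeast strain to compound; grow alongside vehicle-treated cultures; measure growth; express inhibition against the vehicle cultures.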

[6] = NCI Yeast Anticancer Drug Screen. Data for the mlh1 rad18 strain (AID 175); settings: S. cerevisiae mlh1 rad18 strain growth inhibition, hits give high values
Procedure, shortened: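 Yeast w/ defined DNA-repair lesions; compound exposure; growth vs vehicle controls → % inhibition.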

[7] = at 5.0 µM (retest, dose inferred, filed as 0.5)
[8] = at 50.0 µM (retest, dose inferred, filed as 5.0)

Measured: growth inhibition

CSc1nc(NN)cc(-c2ccccc2)n1
active: [5]; at 50.0 µM 81.2% | [6]; at 50.0 µM 79.3%
inactive: [1]; [7] 0% | [1]; [8] 23% | [1]; at 50.0 µM 12.5% | [2]; [7] 24% | [2]; [8] 19% | [2]; at 50.0 µM 50.3% | [3]; [7] 0% | [3]; [8] 57% | [3]; at 50.0 µM 56.7% | [4]; [7] 2% | [4]; [8] -2% | [4]; at 50.0 µM 3.1% | [5]; [7] -3% | [5]; [8] 68% | [6]; [7] -1% | [6]; [8] 54%

CCCCCCCCC1CCNCC1
inactive: [1]; [7] 39% | [1]; [8] 28% | [2]; [7] -6% | [2]; [8] 47% | [3]; [7] 26% | [4]; [7] 33% | [4]; [8] 38% | [5]; [7] 36% | [5]; [8] 62% | [6]; [7] 20% | [6]; [8] 23%
active: [1]; at 50.0 µM 85.5% | [2]; at 50.0 µM 87.7% | [3]; [8] 71% | [3]; at 50.0 µM 92.2% | [4]; at 50.0 µM 72.5% | [5]; at 50.0 µM 90.3% | [6]; at 50.0 µM 89.8%

CCCCCC/C=C\CCCCCCCCCC1=C(CN2CCN(C)CC2)C(=O)C=C(OC)C1=O
active: [1]; [8] 97% | [1]; at 50.0 µM 89.2% | [2]; [8] 98% | [2]; at 50.0 µM 91.8% | [3]; [7] 99% | [3]; [8] 98% | [3]; at 50.0 µM 90.3% | [4]; [7] 97% | [4]; [8] 98% | [4]; at 50.0 µM 89.2% | [5]; [7] 99% | [5]; [8] 98% | [5]; at 50.0 µM 91% | [6]; [8] 97% | [6]; at 50.0 µM 88.8%
inactive: [1]; [7] 24% | [2]; [7] 24% | [6]; [7] 54%

O=C(c1ccc([N+](=O)[O-])cc1)N1CCCSC1=S
inactive: [1]; [7] 19% | [1]; [8] 27% | [1]; at 50.0 µM 26.8% | [2]; [7] -7% | [2]; [8] 12% | [2]; at 50.0 µM 22.2% | [3]; [7] 10% | [3]; [8] 21% | [3]; at 50.0 µM 31.6% | [4]; [7] 21% | [4]; [8] 27% | [4]; at 50.0 µM 27.2% | [5]; [7] 6% | [5]; [8] 11% | [5]; at 50.0 µM 16% | [6]; [7] 11% | [6]; [8] 31% | [6]; at 50.0 µM 60.5%

Nc1c(O)c(Cl)cc(Cl)c1Cl
inactive: [1]; [7] 4% | [2]; [7] -4% | [3]; [7] 1% | [4]; [7] -3% | [5]; [7] 5% | [6]; [7] -1%
active: [1]; [8] 94% | [1]; at 50.0 µM 96.2% | [2]; [8] 95% | [2]; at 50.0 µM 98.9% | [3]; [8] 80% | [3]; at 50.0 µM 96.6% | [4]; [8] 70% | [4]; at 50.0 µM 74.6% | [5]; [8] 96% | [5]; at 50.0 µM 98.4% | [6]; [8] 93% | [6]; at 50.0 µM 99%

CCC[CH2][Sn]([CH2]CCC)([O]C(=O)c1cccc(F)c1)[O]C(=O)c1cccc(F)c1
inactive: [1]; [7] 26% | [1]; [8] 26% | [1]; at 50.0 µM 51.5% | [2]; [7] -2% | [2]; [8] -2% | [2]; at 50.0 µM 33.5% | [3]; [7] -1% | [3]; [8] -1% | [4]; [7] 10% | [4]; [8] 10% | [4]; at 50.0 µM 14.9% | [5]; [7] -2% | [5]; [8] -2% | [5]; at 50.0 µM 49.9% | [6]; [7] -1% | [6]; [8] -1% | [6]; at 50.0 µM 53%
active: [3]; at 50.0 µM 73.2%

CN(C)C(=O)SC1=C(c2c(Cl)cccc2Cl)C(=O)c2ccccc21
inactive: [1]; [7] 41% | [1]; at 50.0 µM 66.3% | [2]; [7] 32% | [2]; [8] 69% | [3]; [7] 53% | [4]; [7] 33% | [4]; [8] 61% | [5]; [7] 32%
active: [1]; [8] 74% | [2]; at 50.0 µM 74.5% | [3]; [8] 80% | [3]; at 50.0 µM 89.7% | [4]; at 50.0 µM 87.8% | [5]; [8] 71% | [5]; at 50.0 µM 85.9% | [6]; [7] 82% | [6]; [8] 93% | [6]; at 50.0 µM 82.8%

CCc1ccccc1NC(=O)C1=C(C)NC(C)=C(C(=O)Nc2c(CC)cccc2CC)C1c1ccc2c(c1)OCO2 (stereo not given)
inactive: [1]; [7] 30% | [1]; [8] 30% | [2]; [7] 22% | [2]; [8] 22% | [3]; [7] 29% | [3]; [8] 29% | [4]; [7] 15% | [4]; [8] 15% | [5]; [7] 24% | [5]; [8] 24% | [6]; [7] 28% | [6]; [8] 28%
active: [1]; at 50.0 µM 89.5% | [2]; at 50.0 µM 88.7% | [3]; at 50.0 µM 89.3% | [4]; at 50.0 µM 85.8% | [5]; at 50.0 µM 90.3% | [6]; at 50.0 µM 87.7%

CC1OC(OC2C(OC3CCC4(C)C(CCC5(C)C4CC=C4C6CC(C)(C)CCC6(CO)C(O)CC45C)C3(C)C)OC(C(=O)O)C(OC3OC(COC4OC(CO)C(O)C(O)C4O)C(O)C(O)C3O)C2O)C(O)C(O)C1O (stereo not given)
inactive: [1]; [7] -21% | [2]; [7] -22% | [3]; [7] -14% | [4]; [7] 15% | [5]; [7] -9% | [6]; [7] 9%
active: [1]; [8] 99% | [1]; at 50.0 µM 92.7% | [2]; [8] 100% | [2]; at 50.0 µM 94.2% | [3]; [8] 98% | [3]; at 50.0 µM 94.4% | [4]; [8] 99% | [4]; at 50.0 µM 92.5% | [5]; [8] 99% | [5]; at 50.0 µM 93.4% | [6]; [8] 99% | [6]; at 50.0 µM 93.5%

Cc1cccc(C[P+](c2ccccc2)(c2ccccc2)c2ccccc2)c1
active: [1]; [7] 76% | [1]; [8] 97% | [1]; at 50.0 µM 90.3% | [2]; [8] 99% | [2]; at 50.0 µM 93.1% | [3]; [8] 99% | [3]; at 50.0 µM 93.3% | [4]; [8] 98% | [4]; at 50.0 µM 91.9% | [5]; [7] 71% | [5]; [8] 99% | [5]; at 50.0 µM 92.2% | [6]; [7] 76% | [6]; [8] 98% | [6]; at 50.0 µM 90.3%
inactive: [2]; [7] 67% | [3]; [7] 58% | [4]; [7] 32%
